# Experimental data as given in ChEMBL document CHEMBL1961873, “Compounds: GSK PKIS; Assays: Nanosyn kinase panel” (2012).
# Legend:
# [1] = molecular target: T1, Inhibitor of nuclear factor kappa-B kinase subunit epsilon (Homo sapiens) (UniProt Q14164); details: at 1 µM;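 further: reported values are averaged percent inhibition figures against human IKKε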
# T1 sequence (whole entry): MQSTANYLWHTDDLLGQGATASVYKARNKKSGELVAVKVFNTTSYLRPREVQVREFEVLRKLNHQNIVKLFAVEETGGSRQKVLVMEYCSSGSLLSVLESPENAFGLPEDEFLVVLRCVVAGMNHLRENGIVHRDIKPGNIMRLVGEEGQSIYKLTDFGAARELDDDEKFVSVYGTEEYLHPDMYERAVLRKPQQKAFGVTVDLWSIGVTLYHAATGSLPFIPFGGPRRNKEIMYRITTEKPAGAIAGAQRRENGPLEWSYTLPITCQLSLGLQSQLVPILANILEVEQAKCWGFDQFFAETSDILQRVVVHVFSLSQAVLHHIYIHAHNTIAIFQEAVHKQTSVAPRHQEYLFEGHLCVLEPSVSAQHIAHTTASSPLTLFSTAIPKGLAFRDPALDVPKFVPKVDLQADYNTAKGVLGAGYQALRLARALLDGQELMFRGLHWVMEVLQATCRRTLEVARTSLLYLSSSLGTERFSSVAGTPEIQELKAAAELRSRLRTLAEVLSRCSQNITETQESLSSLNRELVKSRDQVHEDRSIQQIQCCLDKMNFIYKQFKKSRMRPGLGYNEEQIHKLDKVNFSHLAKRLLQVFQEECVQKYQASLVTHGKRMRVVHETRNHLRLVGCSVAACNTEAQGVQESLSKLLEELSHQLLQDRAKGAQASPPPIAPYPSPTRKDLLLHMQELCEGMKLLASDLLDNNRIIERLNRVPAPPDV
# [2] = molecular target: T2, Serine/threonine-protein kinase Nek1 (Homo sapiens) (UniProt Q96PY6); details: at 0.1 µM
# T2 sequence (whole entry): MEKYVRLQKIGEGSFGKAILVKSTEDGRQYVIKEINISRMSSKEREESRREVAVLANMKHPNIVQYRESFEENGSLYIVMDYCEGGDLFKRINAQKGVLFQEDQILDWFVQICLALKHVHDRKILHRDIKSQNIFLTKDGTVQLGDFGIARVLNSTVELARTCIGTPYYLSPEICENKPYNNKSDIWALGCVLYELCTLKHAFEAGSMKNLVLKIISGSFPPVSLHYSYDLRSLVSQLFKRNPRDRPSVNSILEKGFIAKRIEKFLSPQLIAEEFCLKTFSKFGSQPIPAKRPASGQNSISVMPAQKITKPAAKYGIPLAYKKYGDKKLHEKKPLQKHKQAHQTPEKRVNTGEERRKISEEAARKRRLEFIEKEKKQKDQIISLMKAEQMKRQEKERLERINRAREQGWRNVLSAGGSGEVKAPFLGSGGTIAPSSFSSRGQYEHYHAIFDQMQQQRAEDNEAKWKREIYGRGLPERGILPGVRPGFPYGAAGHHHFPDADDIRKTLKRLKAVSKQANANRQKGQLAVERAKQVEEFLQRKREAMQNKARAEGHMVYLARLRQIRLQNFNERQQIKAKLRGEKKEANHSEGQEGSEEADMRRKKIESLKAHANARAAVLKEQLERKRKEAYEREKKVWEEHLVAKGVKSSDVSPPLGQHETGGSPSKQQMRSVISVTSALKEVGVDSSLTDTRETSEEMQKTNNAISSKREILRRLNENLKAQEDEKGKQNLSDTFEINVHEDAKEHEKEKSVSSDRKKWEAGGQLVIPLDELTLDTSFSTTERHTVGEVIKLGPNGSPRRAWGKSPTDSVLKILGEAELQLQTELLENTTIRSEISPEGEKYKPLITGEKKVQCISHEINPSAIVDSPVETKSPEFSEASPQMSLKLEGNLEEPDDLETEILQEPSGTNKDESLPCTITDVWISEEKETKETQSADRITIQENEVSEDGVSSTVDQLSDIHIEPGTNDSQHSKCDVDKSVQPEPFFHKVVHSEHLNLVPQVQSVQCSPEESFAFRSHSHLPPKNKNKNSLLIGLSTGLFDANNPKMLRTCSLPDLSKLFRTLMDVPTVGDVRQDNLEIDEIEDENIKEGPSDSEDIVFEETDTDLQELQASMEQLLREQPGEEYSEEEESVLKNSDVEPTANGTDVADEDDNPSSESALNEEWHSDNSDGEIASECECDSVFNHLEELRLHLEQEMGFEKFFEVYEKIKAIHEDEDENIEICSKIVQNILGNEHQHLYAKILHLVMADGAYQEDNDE
# [3] = molecular target: T2, Serine/threonine-protein kinase Nek1 (Homo sapiens); details: at 1 µM
# [4] = molecular target: T3, Serine/threonine-protein kinase Nek2 (Homo sapiens) (UniProt P51955); details: at 0.1 µM
# T3 sequence (whole entry): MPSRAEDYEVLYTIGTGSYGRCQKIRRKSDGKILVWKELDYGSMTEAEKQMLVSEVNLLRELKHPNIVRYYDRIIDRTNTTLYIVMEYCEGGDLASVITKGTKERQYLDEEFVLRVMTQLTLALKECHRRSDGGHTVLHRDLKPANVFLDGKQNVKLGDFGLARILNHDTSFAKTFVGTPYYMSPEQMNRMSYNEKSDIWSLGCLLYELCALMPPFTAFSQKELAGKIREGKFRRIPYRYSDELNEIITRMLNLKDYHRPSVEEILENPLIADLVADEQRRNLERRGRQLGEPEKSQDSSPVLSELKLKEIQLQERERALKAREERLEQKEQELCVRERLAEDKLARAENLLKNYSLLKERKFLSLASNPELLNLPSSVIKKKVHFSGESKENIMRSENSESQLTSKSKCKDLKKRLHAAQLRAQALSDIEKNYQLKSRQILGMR
# [5] = molecular target: T3, Serine/threonine-protein kinase Nek2 (Homo sapiens); details: at 1 µM
# [6] = molecular target: Serine/threonine-protein kinase Nek6 (Homo sapiens) (UniProt Q9HC98); details: at 0.1 µM
# Sequence of Serine/threonine-protein kinase Nek6 (Homo sapiens) (Q9HC98 whole entry): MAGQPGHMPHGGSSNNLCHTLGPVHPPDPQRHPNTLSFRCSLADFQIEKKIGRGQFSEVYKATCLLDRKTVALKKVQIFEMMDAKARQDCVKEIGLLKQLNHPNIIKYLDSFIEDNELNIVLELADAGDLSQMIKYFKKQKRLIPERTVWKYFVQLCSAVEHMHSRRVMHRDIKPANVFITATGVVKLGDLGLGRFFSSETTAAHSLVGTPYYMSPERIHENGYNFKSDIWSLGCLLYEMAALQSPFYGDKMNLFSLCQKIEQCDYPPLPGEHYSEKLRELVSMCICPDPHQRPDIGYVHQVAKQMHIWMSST
# [7] = molecular target: Serine/threonine-protein kinase Nek6 (Homo sapiens) (UniProt Q9HC98); details: at 1 µM
# [8] = molecular target: Serine/threonine-protein kinase Nek7 (Homo sapiens) (UniProt Q8TDX7); details: at 0.1 µM
# Sequence of Serine/threonine-protein kinase Nek7 (Homo sapiens) (Q8TDX7 whole entry, looked up): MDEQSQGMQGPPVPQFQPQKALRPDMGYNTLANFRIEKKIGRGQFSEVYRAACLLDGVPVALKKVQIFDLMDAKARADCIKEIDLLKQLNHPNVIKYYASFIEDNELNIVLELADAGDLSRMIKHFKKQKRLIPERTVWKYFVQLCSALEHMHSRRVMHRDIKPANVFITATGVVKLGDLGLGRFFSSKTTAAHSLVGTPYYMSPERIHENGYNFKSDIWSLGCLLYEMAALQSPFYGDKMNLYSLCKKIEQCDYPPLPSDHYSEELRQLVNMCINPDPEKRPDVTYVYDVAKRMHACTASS
# [9] = molecular target: Serine/threonine-protein kinase Nek7 (Homo sapiens) (UniProt Q8TDX7); details: at 1 µM
# [10] = molecular target: T4, Serine/threonine-protein kinase Nek9 (Homo sapiens) (UniProt Q8TD19); details: at 0.1 µM
# T4 sequence (whole entry): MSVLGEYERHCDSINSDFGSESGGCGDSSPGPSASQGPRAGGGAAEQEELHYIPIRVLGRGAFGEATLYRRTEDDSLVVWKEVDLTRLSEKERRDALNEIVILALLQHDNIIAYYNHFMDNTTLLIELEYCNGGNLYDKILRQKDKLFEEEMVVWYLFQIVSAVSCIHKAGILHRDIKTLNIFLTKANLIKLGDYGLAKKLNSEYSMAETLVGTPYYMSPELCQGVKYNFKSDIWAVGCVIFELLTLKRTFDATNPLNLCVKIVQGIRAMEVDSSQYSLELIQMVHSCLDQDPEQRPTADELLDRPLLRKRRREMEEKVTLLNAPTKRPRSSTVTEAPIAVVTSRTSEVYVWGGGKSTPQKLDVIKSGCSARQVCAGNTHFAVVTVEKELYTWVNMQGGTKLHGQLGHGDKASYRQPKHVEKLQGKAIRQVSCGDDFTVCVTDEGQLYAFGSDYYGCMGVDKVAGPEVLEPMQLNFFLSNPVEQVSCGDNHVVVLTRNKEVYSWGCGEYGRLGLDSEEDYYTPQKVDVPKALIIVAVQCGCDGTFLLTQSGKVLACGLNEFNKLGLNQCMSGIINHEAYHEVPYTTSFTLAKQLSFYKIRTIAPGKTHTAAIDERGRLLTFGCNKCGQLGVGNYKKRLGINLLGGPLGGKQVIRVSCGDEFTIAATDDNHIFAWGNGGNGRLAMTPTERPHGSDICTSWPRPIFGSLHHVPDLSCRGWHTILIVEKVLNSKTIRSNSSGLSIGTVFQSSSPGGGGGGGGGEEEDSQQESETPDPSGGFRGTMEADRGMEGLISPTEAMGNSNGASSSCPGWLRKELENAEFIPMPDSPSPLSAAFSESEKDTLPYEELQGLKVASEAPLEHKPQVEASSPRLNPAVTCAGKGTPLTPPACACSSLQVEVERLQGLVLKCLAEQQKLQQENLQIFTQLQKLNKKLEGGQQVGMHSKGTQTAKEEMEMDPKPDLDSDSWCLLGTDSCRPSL
# [11] = molecular target: T4, Serine/threonine-protein kinase Nek9 (Homo sapiens); details: at 1 µM
# [12] = molecular target: Serine/threonine-protein kinase PLK1 (Homo sapiens) (UniProt P53350); details: at 0.1 µM
# Sequence of Serine/threonine-protein kinase PLK1 (Homo sapiens) (P53350 whole entry): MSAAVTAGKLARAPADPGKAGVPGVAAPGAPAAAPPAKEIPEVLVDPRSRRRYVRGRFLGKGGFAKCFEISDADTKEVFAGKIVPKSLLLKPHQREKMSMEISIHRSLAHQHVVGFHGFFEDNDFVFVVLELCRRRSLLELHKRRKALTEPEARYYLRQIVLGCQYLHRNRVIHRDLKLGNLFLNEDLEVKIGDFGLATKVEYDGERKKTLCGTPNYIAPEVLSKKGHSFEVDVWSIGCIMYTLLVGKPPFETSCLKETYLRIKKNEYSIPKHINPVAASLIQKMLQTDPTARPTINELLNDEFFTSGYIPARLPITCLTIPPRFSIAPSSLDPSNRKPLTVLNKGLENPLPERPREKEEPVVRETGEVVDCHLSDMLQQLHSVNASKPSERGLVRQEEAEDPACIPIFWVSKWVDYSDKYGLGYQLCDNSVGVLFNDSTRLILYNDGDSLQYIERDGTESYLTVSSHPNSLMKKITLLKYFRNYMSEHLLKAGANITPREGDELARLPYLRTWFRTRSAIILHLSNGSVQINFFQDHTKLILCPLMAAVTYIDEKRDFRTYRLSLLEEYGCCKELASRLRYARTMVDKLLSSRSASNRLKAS
# [13] = molecular target: Serine/threonine-protein kinase PLK1 (Homo sapiens) (UniProt P53350); details: at 1 µM
# [14] = molecular target: T5, Dual specificity protein kinase TTK (Homo sapiens) (UniProt P33981); details: at 0.1 µM
# T5 sequence (whole entry): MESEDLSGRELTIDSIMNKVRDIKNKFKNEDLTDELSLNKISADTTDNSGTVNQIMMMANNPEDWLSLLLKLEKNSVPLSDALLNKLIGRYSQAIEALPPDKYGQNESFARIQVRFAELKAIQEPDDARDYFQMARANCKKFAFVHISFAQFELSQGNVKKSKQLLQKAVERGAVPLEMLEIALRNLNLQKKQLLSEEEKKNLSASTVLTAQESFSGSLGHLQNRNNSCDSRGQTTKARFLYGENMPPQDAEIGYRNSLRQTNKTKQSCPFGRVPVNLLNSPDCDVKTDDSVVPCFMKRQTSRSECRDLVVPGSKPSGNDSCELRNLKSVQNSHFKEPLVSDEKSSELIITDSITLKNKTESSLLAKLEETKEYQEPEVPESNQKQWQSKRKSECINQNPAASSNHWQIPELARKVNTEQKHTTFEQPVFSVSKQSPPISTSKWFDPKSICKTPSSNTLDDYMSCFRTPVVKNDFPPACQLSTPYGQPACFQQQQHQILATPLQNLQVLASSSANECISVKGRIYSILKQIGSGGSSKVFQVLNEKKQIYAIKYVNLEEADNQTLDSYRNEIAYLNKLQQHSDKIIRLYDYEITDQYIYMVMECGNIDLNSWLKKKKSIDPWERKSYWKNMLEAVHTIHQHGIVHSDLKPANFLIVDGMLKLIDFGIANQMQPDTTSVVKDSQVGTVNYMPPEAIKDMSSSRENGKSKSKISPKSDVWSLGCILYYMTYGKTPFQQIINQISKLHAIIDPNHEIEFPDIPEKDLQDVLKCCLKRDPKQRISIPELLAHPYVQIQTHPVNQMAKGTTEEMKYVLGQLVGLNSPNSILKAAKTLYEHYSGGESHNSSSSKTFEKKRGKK
# [15] = system: T6, Receptor-type tyrosine-protein kinase FLT3 (Homo sapiens), P36888 [D835Y]; details: at 1 µM
# T6 sequence (whole entry): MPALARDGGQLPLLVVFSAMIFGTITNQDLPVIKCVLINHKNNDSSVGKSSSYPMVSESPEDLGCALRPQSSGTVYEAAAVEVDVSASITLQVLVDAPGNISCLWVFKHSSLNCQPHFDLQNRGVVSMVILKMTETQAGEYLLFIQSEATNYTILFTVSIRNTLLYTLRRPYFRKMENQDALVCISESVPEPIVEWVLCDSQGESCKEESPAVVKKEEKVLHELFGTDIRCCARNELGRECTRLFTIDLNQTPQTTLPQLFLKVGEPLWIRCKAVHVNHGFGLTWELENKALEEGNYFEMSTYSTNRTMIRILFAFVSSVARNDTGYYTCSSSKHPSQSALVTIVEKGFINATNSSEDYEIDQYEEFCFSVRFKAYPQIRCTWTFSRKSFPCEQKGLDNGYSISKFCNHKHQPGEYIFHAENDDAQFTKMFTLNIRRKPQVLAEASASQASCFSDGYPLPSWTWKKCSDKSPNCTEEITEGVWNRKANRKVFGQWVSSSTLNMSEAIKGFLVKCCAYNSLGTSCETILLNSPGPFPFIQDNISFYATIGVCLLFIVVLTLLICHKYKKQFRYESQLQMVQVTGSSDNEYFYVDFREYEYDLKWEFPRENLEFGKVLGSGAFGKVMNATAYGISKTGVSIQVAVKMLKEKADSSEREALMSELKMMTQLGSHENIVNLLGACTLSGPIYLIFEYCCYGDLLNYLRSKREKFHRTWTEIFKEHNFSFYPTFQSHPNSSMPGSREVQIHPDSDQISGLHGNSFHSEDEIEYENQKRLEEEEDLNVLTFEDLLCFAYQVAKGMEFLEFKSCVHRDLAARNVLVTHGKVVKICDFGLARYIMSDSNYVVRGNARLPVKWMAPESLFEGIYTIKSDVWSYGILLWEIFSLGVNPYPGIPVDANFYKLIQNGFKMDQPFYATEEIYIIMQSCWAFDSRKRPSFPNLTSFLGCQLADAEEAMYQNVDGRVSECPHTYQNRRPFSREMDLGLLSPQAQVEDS
# [16] = molecular target: Vascular endothelial growth factor receptor 3 (Homo sapiens) (UniProt P35916); details: at 0.1 µM
# Sequence of Vascular endothelial growth factor receptor 3 (Homo sapiens) (P35916 whole entry): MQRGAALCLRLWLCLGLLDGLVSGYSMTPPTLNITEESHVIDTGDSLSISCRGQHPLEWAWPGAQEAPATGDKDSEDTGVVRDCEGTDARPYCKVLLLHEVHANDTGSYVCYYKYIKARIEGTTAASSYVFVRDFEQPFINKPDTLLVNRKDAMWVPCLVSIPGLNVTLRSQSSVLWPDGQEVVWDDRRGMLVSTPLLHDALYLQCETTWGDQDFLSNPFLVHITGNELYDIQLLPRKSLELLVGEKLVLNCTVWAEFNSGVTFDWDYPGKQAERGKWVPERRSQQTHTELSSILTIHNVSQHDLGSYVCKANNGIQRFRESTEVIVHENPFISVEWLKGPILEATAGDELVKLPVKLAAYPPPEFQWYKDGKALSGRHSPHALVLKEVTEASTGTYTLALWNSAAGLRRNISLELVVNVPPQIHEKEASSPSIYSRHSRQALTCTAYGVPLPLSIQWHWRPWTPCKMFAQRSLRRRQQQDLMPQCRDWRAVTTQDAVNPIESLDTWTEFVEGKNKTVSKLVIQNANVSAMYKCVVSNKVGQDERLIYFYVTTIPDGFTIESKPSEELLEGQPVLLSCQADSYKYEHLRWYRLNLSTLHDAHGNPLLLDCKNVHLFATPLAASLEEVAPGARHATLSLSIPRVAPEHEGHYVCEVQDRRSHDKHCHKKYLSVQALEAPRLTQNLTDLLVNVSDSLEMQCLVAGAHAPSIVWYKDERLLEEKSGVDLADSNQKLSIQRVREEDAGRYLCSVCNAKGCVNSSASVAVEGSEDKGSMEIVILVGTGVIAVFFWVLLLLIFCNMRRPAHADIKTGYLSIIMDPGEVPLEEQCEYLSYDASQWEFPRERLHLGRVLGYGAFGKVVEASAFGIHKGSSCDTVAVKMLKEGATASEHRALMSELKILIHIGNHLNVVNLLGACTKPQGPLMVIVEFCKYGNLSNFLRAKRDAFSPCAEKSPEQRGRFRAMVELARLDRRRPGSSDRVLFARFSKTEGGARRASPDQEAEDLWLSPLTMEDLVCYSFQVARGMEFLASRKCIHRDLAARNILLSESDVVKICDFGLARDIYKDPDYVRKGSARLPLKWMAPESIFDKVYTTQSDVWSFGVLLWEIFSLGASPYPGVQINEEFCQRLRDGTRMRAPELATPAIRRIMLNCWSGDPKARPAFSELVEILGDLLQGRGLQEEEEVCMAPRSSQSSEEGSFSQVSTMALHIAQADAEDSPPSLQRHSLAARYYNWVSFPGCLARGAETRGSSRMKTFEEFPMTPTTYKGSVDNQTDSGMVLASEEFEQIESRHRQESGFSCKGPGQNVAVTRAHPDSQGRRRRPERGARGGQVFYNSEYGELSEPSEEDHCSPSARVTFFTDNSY
# [17] = molecular target: Vascular endothelial growth factor receptor 3 (Homo sapiens) (UniProt P35916); details: at 1 µM
# [18] = molecular target: Macrophage colony-stimulating factor 1 receptor (Homo sapiens) (UniProt P07333); details: at 0.1 µM
# Sequence of Macrophage colony-stimulating factor 1 receptor (Homo sapiens) (P07333 whole entry): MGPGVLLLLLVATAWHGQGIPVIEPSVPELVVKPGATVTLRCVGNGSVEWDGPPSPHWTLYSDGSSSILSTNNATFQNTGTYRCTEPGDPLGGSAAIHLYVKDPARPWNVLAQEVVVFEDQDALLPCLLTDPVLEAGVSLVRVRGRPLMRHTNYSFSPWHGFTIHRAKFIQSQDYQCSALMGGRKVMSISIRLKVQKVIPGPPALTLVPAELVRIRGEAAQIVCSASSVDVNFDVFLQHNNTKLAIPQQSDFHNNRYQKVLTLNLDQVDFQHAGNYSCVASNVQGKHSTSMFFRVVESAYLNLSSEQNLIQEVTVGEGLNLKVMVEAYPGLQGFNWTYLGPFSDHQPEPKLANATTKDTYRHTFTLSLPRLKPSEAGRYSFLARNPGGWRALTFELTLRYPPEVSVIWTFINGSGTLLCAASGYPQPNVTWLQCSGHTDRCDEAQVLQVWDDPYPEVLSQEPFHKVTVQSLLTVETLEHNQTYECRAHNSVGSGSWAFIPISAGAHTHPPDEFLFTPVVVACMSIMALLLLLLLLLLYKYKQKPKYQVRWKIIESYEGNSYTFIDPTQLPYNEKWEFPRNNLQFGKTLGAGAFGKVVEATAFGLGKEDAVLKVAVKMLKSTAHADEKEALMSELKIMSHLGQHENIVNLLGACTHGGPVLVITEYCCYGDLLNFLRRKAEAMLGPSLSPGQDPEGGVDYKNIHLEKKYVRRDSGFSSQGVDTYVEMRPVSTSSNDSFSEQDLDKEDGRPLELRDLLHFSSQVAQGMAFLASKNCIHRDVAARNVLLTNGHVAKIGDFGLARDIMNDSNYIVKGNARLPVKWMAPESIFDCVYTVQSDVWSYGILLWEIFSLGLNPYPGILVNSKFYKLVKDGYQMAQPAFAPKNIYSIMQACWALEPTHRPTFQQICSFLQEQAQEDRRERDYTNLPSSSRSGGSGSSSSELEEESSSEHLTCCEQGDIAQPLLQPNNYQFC
# [19] = molecular target: Macrophage colony-stimulating factor 1 receptor (Homo sapiens) (UniProt P07333); details: at 1 µM
# [20] = molecular target: Tyrosine-protein kinase Fyn (Homo sapiens) (UniProt P06241); details: at 0.1 µM
# Sequence of Tyrosine-protein kinase Fyn (Homo sapiens) (P06241 2-537 limits assumed): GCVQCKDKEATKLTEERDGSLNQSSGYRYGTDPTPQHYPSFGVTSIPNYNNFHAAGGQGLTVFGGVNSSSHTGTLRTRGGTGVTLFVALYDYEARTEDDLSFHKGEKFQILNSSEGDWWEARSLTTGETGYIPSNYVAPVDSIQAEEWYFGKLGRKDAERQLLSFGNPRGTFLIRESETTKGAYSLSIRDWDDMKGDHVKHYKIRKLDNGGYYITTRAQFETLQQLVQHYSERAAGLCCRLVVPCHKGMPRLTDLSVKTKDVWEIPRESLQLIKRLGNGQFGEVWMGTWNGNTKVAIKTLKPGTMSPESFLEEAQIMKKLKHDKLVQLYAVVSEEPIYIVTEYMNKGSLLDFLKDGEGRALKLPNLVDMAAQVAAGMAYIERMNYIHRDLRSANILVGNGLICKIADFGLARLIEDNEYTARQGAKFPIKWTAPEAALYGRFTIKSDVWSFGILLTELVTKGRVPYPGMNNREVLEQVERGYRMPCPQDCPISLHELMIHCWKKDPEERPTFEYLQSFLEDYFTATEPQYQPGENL
Structure (SMILES),inhibition [1],inhibition [2],inhibition [3],inhibition [4],inhibition [5],inhibition [6],inhibition [7],inhibition [8],inhibition [9],inhibition [10],inhibition [11],inhibition [12],inhibition [13],inhibition [14],inhibition [15],inhibition [16],inhibition [17],inhibition [18],inhibition [19],inhibition [20]
CN(C)CCCn1c(-c2nonc2N)nc2cnccc21,4.6%,2.29%,2.28%,5.09%,5.23%,0.8%,5.07%,6.28%,1.98%,8.39%,12.3%,3.73%,4.15%,8.12%,-1.23%,15.4%,15.3%,2.34%,1.06%,2.62%
Cc1ccc(NC(=O)CC2CC2)cc1-c1ccc(C(=O)NCC2CC2)cc1,3.27%,2.27%,3.32%,3.73%,3.66%,2.7%,0.33%,4.87%,4.36%,5.37%,7.42%,3.49%,1.97%,5.15%,0.64%,0.87%,-0.77%,2.08%,-0.55%,1.7%
